From PubChem BioAssay AID1159580 (chemical genetic matrix, 2015)
“And” between values parts separate entries of the source, which are not always exact repeats. Identical values can stand only once. Screen size: about 5,500 compounds; about 2,000 (36%) were called active. About 18% were inconclusive and are not listed. Cut-off read from the data, not from the text of the source: active = normalized growth mostly below about 0.91 (no sharp cut-off); inconclusive = no clear call, values can overlap the other calls; inactive = mostly above about 0.92. Some of the results follow.

Experiment: chemical genetic growth profiling, strain panel (AID 1159580);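 note: tested at 20 µM; growth read once vehicle control cultures reached saturation at 30 °C; 1 = growth at the plate median or of vehicle wells; lower values mean less growth of the strain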
Conditions: S. cerevisiae deletion strains, growth OD

Measured: normalized growth

O=C1C=C2C(=CCOC2O)O1 (stereo unspecified)
active: locus YAL021C, strain ccr4, stronger effect = lower value 0.679 | locus YAL026C, strain drs2, stronger effect = lower value 0.644 | locus YAL030W, strain snc1, stronger effect = lower value 0.781 | locus YBL061C, strain skt5, stronger effect = lower value 0.796 | locus YBR009C, strain hhf1, stronger effect = lower value 0.71 | locus YBR021W, strain FUR4, stronger effect = lower value 0.762 | locus YBR023C, strain chs3, stronger effect = lower value 0.784 | locus YBR171W, strain sec66, stronger effect = lower value 0.672 | locus YBR231C, strain swc5, stronger effect = lower value 0.73 | locus YBR279W, strain paf1, stronger effect = lower value 0.78 | locus YCL011C, strain gbp2, stronger effect = lower value 0.759 | locus YCL016C, strain dcc1, stronger effect = lower value 0.73 | locus YCL069W, strain vba3, stronger effect = lower value 0.752 | locus YCR088W, strain abp1, stronger effect = lower value 0.792 | locus YDL005C, strain med2, stronger effect = lower value 0.881 | locus YDL035C, strain GPR1, stronger effect = lower value 0.776 | locus YDL040C, strain nat1, stronger effect = lower value 0.887 | locus YDL074C, strain BRE1, stronger effect = lower value 0.678 | locus YDL101C, strain DUN1, stronger effect = lower value 0.851 | locus YDL185W, strain tfp1, stronger effect = lower value 0.789 | locus YDL192W, strain arf1, stronger effect = lower value 0.789 | locus YDR001C, strain nth1, stronger effect = lower value 0.846 | locus YDR069C, strain doa4, stronger effect = lower value 0.652 | locus YDR101C, strain arx1, stronger effect = lower value 0.8 | locus YDR137W, strain rgp1, stronger effect = lower value 0.335 | locus YDR150W, strain NUM1, stronger effect = lower value 0.831 | locus YDR159W, strain sac3, stronger effect = lower value 0.847 | locus YDR162C, strain NBP2, stronger effect = lower value 0.258 | locus YDR297W, strain sur2, stronger effect = lower value 0.797 | locus YDR318W, strain mcm21, stronger effect = lower value 0.793 | locus YDR334W, strain swr1, stronger effect = lower value 0.845 | locus YDR335W, strain msn5, stronger effect = lower value 0.698 | locus YDR388W, stronger effect = lower value 0.864 | locus YDR392W, strain spt3, stronger effect = lower value 0.555 | locus YDR502C, strain sam2, stronger effect = lower value 0.763 | locus YEL003W, strain gim4, stronger effect = lower value 0.659 | locus YEL037C, strain rad23, stronger effect = lower value 0.82 | locus YEL061C, strain CIN8 (second series), stronger effect = lower value 0.759 | locus YEL061C, strain CIN8, stronger effect = lower value 0.848 | locus YER015W, strain faa2, stronger effect = lower value 0.635 | locus YER016W, strain bim1, stronger effect = lower value 0.833 | locus YER110C, stronger effect = lower value 0.597 | locus YER155C, strain BEM2 (second series), stronger effect = lower value 0.303 | locus YER167W, strain BCK2, stronger effect = lower value 0.795 | locus YFR010W, strain ubp6, stronger effect = lower value 0.613 | locus YGL078C, strain dbp3, stronger effect = lower value 0.869 | locus YGL086W, strain mad1, stronger effect = lower value 0.806 | locus YGL167C, strain pmr1, stronger effect = lower value 0.846 | locus YGL173C, strain kem1, stronger effect = lower value 0.707 | locus YGL227W, strain vid30, stronger effect = lower value 0.843 | locus YGL240W, strain doc1, stronger effect = lower value 0.487 | locus YGL248W, strain PDE1, stronger effect = lower value 0.883 | locus YGL253W, strain hxk2, stronger effect = lower value 0.657 | locus YGR078C, strain PAC10, stronger effect = lower value 0.702 | locus YGR135W, strain pre9, stronger effect = lower value 0.784 | locus YGR229C, strain SMI1, stronger effect = lower value 0.366 | locus YGR252W, strain gcn5, stronger effect = lower value 0.462 | locus YHR013C, strain ard1, stronger effect = lower value 0.589 | locus YHR027C, strain rpn1, stronger effect = lower value 0.71 | locus YHR030C, strain SLT2, stronger effect = lower value 0.9 and 0.845 | locus YHR079C, strain IRE1 (second series), stronger effect = lower value 0.858 | locus YHR079C, strain IRE1, stronger effect = lower value 0.84 | locus YHR129C, strain ARP1, stronger effect = lower value 0.855 | locus YHR142W, strain chs7, stronger effect = lower value 0.684 | locus YHR200W, strain rpn10, stronger effect = lower value 0.91 | locus YIL066C, strain RNR3, stronger effect = lower value 0.776 | locus YIL073C, strain SPO22, stronger effect = lower value 0.5 | locus YIL125W, strain kgd1, stronger effect = lower value 0.886 | locus YIR030C, strain dcg1, stronger effect = lower value 0.911 | locus YJL092W, strain hpr5, stronger effect = lower value 0.744 | locus YJL095W, strain BCK1 (second series), stronger effect = lower value 0.833 | locus YJL095W, strain BCK1, stronger effect = lower value 0.795 and 0.859 | locus YJL129C, strain trk1, stronger effect = lower value 0.769 | locus YJL154C, strain vps35, stronger effect = lower value 0.859 | locus YJL164C, strain tpk1, stronger effect = lower value 0.757 | locus YJL166W, strain qcr8, stronger effect = lower value 0.667 | locus YJL187C, strain SWE1 (second series), stronger effect = lower value 0.829 | locus YJR075W, strain HOC1, stronger effect = lower value 0.805
inactive: locus YAL013W, strain DEP1, stronger effect = lower value 0.922 | locus YBR229C, strain ROT2, stronger effect = lower value 0.991 | locus YCL029C, strain bik1, stronger effect = lower value 0.913 | locus YDL134C, strain PPH21, stronger effect = lower value 0.9 | locus YDR195W, strain ref2 0.927 | locus YER111C, strain swi4, stronger effect = lower value 0.938 | locus YER155C, strain BEM2, stronger effect = lower value 0.962 | locus YHR094C, strain hxt1, stronger effect = lower value 0.948 | locus YJL115W, strain asf1, stronger effect = lower value 0.961 | locus YJL134W, strain LCB3, stronger effect = lower value 0.961 | locus YJL168C, strain set2, stronger effect = lower value 0.939 | locus YJR043C, strain POL32, stronger effect = lower value 0.882 | locus YJR066W, strain TOR1, stronger effect = lower value 0.831
